# Reference: PubChem BioAssay AID1486 (The Scripps Research Institute Molecular Screening Center, 2009)
# Where “and” joins values, the source holds several entries; their conditions need not be identical. Identical values can stand only once. In all, about 220,000 compounds went through this assay and about 2,400 (1.1%) were called active. The entries come from a sample that favours actives as a whole. A number with no mark means an inactive call.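 Rule for the calls: active = inhibition above a per-campaign cutoff, the mean inhibition of all tested compounds plus 3 SD (cut at about 27% in these data); inactive = the rest.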
# Experiment: parental Ba/F3 cell viability inhibition, counter-screen for JAK2V617F inhibitor project, murine pro-B, CellTiter-Glo luminescence (AID 1486);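 note: 0% = DMSO wells and 100% = JAK Inhibitor I control wells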
# Settings: CellTiter-Glo ATP luminescence, at 5.6 µM, hits give high values
row,SMILES,inhibition
1,O=c1c2ccccc2nc2n1C(CSCc1cccc(C(F)(F)F)c1)CS2 (centres undefined),17.3%
2,CN1CCc2nc(SC(C(=O)O)c3ccccc3)c(C#N)c(-c3cccs3)c2C1 (centres undefined),-0.18%
3,Cn1ncc2c(NNC(=O)Cc3cccc4ccccc34)ncnc21,6.49%
4,CN(NC(=O)c1ccccc1)c1nc2ccccc2nc1C(F)(F)F,5.67%
5,CCN(C(=O)COC(=O)c1c(NC(C)=O)sc(C)c1C)C1CCS(=O)(=O)C1 (centres undefined),8.25%
6,Nc1nc(Sc2ncccc2[N+](=O)[O-])n[nH]1,-0.31%
7,Clc1ccc(C[n+]2cc(-c3ccc(Cl)cc3)n3c2CCC3)cc1,58.9% (active)
8,Cc1cccc(NC(=S)N2CCCC(c3nc4ccccc4[nH]3)C2)c1 (centres undefined),5.36%
9,CCCOc1ccccc1C1CC(=O)Nc2cc3c(cc21)OCO3 (centres undefined),71.8% (active)
10,CCOc1ccc(OCc2cccc(C(=O)N(CC)CC)c2)cc1,1.21%
11,CCCCN(C(=O)c1ccc(OC(F)(F)F)cc1)c1c(N)n(CCC)c(=O)[nH]c1=O,3.34%
12,CSC(=S)N/N=C/c1c[nH]c2ccccc12,3.36%
13,CCOC(=O)c1ccc(NNC(C)=O)c([N+](=O)[O-])c1,-0.42%
14,O=C(NNc1ccccn1)c1ccc(Cl)nc1,3.58%
15,CC(=O)c1cc(-c2ccccc2)n(CCC(=O)NC2CCCCCC2)c1C,1.01%
16,COc1ccc(-c2csc(Cc3nc(O)cs3)n2)cc1,2.47%
17,CCOC(=O)c1ccc(NC(=S)N2CCCC2)cc1,0.86%
18,N#C/C(=C\c1ccc(N2CCOCC2)o1)C(=O)N1CCOCC1,4.08%
19,COc1cccc(C(=O)Nc2ccc(N3CCCC3)cc2)c1,45.8% (active)
20,CSCCNCc1cn(-c2ccc(F)cc2F)nc1-c1ccccc1C,5.07%
21,O=C(Nc1nc2ccc([N+](=O)[O-])cc2s1)c1ccncc1,-4.75%
22,Cc1cc(N/N=C\c2ccc(Br)cc2)nc(-n2nc(C)cc2C)n1,0.24%
23,CNC(=O)Nc1cc(C(C)(C)C)no1,54.8% (active)
24,Cc1ccc(-c2nn(-c3cccc(F)c3)cc2CNCCc2ccncc2)o1,43% (active)
25,CCCCC(NC(=O)c1cccc(Br)c1)C(=O)O (centres undefined),0.6%

row,SMILES,inhibition
1,CN(Cc1ccccc1)Cc1ccccc1F,10.4%
2,O=C(C1CCCO1)N1CCN(C(=S)Nc2cccc(Cl)c2)CC1 (centres undefined),9.12%
3,c1ccc(-n2ncc3c(N4CCCC4)ncnc32)cc1,2.78%
4,CC1=C/C(=N\OS(=O)(=O)c2ccccc2)C=CC1=O,32.1% (active)
5,O=C(N/N=C/c1c[nH]c2ccccc12)c1cc2ccccc2o1,-2.26%
6,COc1ccc(NC(=O)/C(Cl)=C(/Cl)S(=O)Cc2ccc(C)cc2)cn1 (centres undefined),103% (active)
7,Cc1cc(NC(=O)CSc2nc3cc(Cl)ccc3c(=O)n2Cc2ccco2)no1,8.02%
8,O=C(NNC(=O)C1C2CCC(C2)C1C(=O)O)c1ccc(Cl)cc1 (centres undefined),2.39%
9,CCOC(=O)C1=C(CC)OC(N)=C(C#N)C1c1ccc(F)cc1F (centres undefined),0.94%
10,CCOC(=O)N1CCN(S(=O)(=O)c2ccc(C(=O)Nc3ccc(F)cc3F)cc2)CC1,53.5% (active)
11,O=C(Cc1ccc2c(c1)CCCC2)Nc1ccccc1Cl,6.44%
12,Cc1ccc(/C=C/C(=O)O)cc1S(=O)(=O)N1CCC(Cc2ccccc2)CC1,-3.54%
13,O=C(CN1CCCCC1)Nc1ccccc1Cl,5.49%
14,CC(C)(C)c1nnc(NC(=O)C2c3ccccc3Oc3ccccc32)s1,0.88%
15,CCCC1=Nc2cc(C(=O)NCc3ccco3)ccc2Sc2ccccc21,80.2% (active)
16,COc1ccc(C(=O)Nc2nc(-c3ccc(OC)cc3)c(-c3ccc([N+](=O)[O-])cc3)s2)cc1,61.3% (active)
17,Cc1cc(C(=O)CSc2nc(N)cc(=O)[nH]2)c(C)n1CCc1ccc(Cl)cc1,6.39%
18,O=C1CC(c2ccccc2)CC(O)=C1C=NCCN1CCOCC1 (centres undefined),2.34%
19,CN(C)S(=O)(=O)c1ccc(C(=O)NCC(C)(C)N2CCOCC2)cc1,0.19%
20,Cc1ccc(C(=O)C[n+]2cc(-c3ccccc3)n3c2CCCCC3)cc1,70.7% (active) and 65.4% (active)
21,Cc1ccc(-c2cc(=O)c3ccc(Cl)cc3[nH]2)cc1,-0.93%
22,C/C(=N\NC(=O)c1cccnc1)c1ccc(-n2ccnc2)cc1,-0.08%
23,Cc1c(NC(=O)CSc2nnnn2-c2ccc(C(=O)O)cc2)c(=O)n(-c2ccccc2)n1C,9.83%
24,COc1cc(OC)nc(S(C)(=O)=O)n1,-0.84%
